A selection: hits, their analogues and other compounds. The true share with any hit is near 0.95%.
BJeLR lethal = kills HRASV12-expressing BJeLR cells | inhibition, % (concentration not given with the values) | BJeLR (HRASV12) viability, CellTiter-Glo ATP luminescence, 48 h | 0.17% of 300,000 active; in the data active means inhibition above about 50%
PrPC TRFRET = cell surface PrPC inhibition, primary TR-FRET screen; P04156; TR-FRET read-out; inhibition, % at 13.8 µM; 0.43% of 370,000 active; in the data active means inhibition above about 24%; further: 0% = median of the test wells and 100% = reference compound wells
ugtP null kill = growth inhibition of S. aureus ugtP deletion strain. S. aureus RN4220 ugtP deletion, OD600 growth, 16 h. growth inhibition, % (concentration not given with the values). 0.54% of 330,000 active. AID 1259309; in the data active means growth inhibition above about 68%;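 further: plate controls were untreated wells for no effect and antibiotic for full effect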
Sa RN4220 lethal = kills Staphylococcus aureus RN4220 | S. aureus RN4220 growth, OD600, 16 h | inhibition, % (no concentration beside the values) | 0.33% of 330,000 active; in the data active means inhibition above about 85%;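 further: plate controls were untreated cells for no effect and reference antibiotic for full effect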
* hit, by the source's call; / = no result shown.

SMILES	BJeLR lethal	PrPC TRFRET	ugtP null kill	Sa RN4220 lethal
COc1ccc(S(=O)(=O)Nc2ccccn2)cc1	-4.4	-8.3	8.3	5.0
Cc1ccc(S(=O)(=O)c2ccc([N+](=O)[O-])o2)cc1	/	82.5*	/	/
COc1ccc2ccccc2c1C=NNC(=O)c1sc(N)c(C#N)c1C	/	/	-2.7	5.4
O=C(C=Cc1ccccc1)c1ccoc1	/	/	1.7	15.7
C(=NNc1ccc2ccccc2n1)c1ccc2c(c1)OCO2	/	/	9.9	-0.3
Oc1c(CN2CCN(c3ccccc3)CC2)cc(Br)c2cccnc12	77.3*	-0.2	-1.9	18.8
COc1ccc2c(=O)cc(C(=O)O)oc2c1	-1.3	3.6	1.1	1.9
CCN(CC)Cc1c(O)ccc2c(C)c(CC(=O)OC)c(=O)oc12	-2.6	1.9	-3.2	8.3
CC(=O)Nc1ccc2nc(NC(=O)c3ccc([N+](=O)[O-])o3)sc2c1	4.5	-9.9	98.2*	17.9
CN(CCOC(=O)CSc1ccccc1)C1CN(Cc2cn(Cc3ccccc3F)nn2)S(=O)(=O)C1 (configuration not stated)	/	4.0	/	/
Cc1cc(C)cc(Oc2ccccc2C=NO)c1	/	/	87.4*	-2.8
Cc1ccsc1C=NNC(=O)c1ccc(Cn2cc(Br)cn2)o1	/	/	-1.9	1.6
Clc1ccc(C(Cn2ccnc2)OCc2c(Cl)cccc2Cl)c(Cl)c1 (configuration not stated)	/	6.7	94.1*	72.4
CC(=NNc1nc(-c2ccccc2O)nc2ccccc12)c1ccccc1	/	/	-18.6	-5.1
COc1ccc2sc(-c3ccc(N(C)C)cc3)c(C#Cc3cncn3C)c2c1	/	-5.5	82.1*	77.9
CC(=O)N1CCc2c(sc(NC(=O)c3ccc([N+](=O)[O-])o3)c2C#N)C1	-5.0	-11.5	90.2*	15.5
O=C(O)COc1ccc(C=NNC(=O)c2cn(-c3ccccc3)nc2-c2ccccc2)cc1	/	/	0.5	4.1
COC(=O)[C@H]1C[C@@]2(c3ccccc3)c3ccccc3N[C@H]2N1	/	8.6	/	/
O=C(NCCc1ccccc1)c1ccc(CS(=O)Cc2cccc(Cl)c2)o1 (configuration not stated)	-9.7	-0.3	87.3*	-5.5
c1csc(-c2nc3c4ccccc4c4ccccc4c3[nH]2)c1	1.7	4.5	89.7*	81.2
Cc1ccc(C(=O)COc2ccccc2N2C(=O)c3ccccc3C2=O)cc1	-4.2	5.1	9.2	0.6
Cc1ccc(-n2c(Cl)c(Cl)nc(Cl)c2=O)cc1	/	/	99.7*	99.7*
CCN1CCN(c2ccc(NC(=O)c3ccc([N+](=O)[O-])o3)cc2Cl)CC1	4.9	15.2	99.4*	99.9*
Cc1ccc(SCC(O)=C(C#N)c2nc3ccccc3s2)cc1	/	/	91.9*	96.6*
O=C(CSc1nccc(-c2cccs2)n1)Nc1ccc(F)c(Cl)c1	-11.1	9.3	89.0*	82.9
SMILES	BJeLR lethal	PrPC TRFRET	ugtP null kill	Sa RN4220 lethal
CC1CN(C(C)CO)C(=O)c2cc(NS(=O)(=O)c3ccccc3)ccc2OC1CN(C)S(=O)(=O)c1ccc(F)cc1 (configuration not stated)	/	/	15.2	6.1
Oc1ccccc1C1SC(c2ccccc2O)SC(c2ccccc2O)S1 (configuration not stated)	/	-9.0	99.7*	99.9*
O=C1CSc2ccc(C(=O)Nc3cccc(S(=O)(=O)Nc4ccc(Br)cc4)c3)cc2N1	25.8	35.6*	5.5	7.7
Cc1c([N+](=O)[O-])c(CC=NO)nn1C	/	/	-1.2	3.7
CCCCC1NC(=S)N(C2CCCCC2)C1=O (configuration not stated)	-3.3	-0.1	89.0*	5.0
COc1ccc2nc(NC(=O)c3ccoc3C)sc2c1	75.4*	5.3	-20.5	-0.5
CCN(CC)CC(=O)Nc1ccc(C(C)=NNC2=NCCN2)cc1	/	/	11.2	4.0
CC1C/C(=C/c2cccs2)C(=O)/C(=C/c2cccs2)C1 (configuration not stated)	4.3	-0.8	90.0*	-7.7
Oc1ccccc1-c1nc2c3ccccc3c3ccccc3c2[nH]1	3.1	4.7	97.9*	100.4*
CCCCN1C=CC(=C2C(=O)c3ccccc3C2=O)C=C1	65.1*	-28.6	12.1	4.8
COC(=O)C1CC23C=CCN4CCC5(c6ccccc6NC15C2C)C43 (configuration not stated)	57.4*	6.1	/	/
CCCCCCCCCCCCCCCC(O)C(N)CO (configuration not stated)	-2.4	1.6	100.2*	99.9*
